Laboratory results reported in paper PMC7862700, “An all-to-all approach to the identification of sequence-specific readers for epigenetic DNA modifications on cytosine”.

Tests used:
Assay in all cases: DAPPL (digital affinity profiling via proximity ligation, sequencing); 10 mM Tris-HCl pH 7.5, 50 mM NaCl, 1 mM DTT, 4% glycerol, room temperature, 30 min; GST-TFs on glutathione beads, 16-mer random dsDNA library, 0.1% formaldehyde crosslink after washing; high values mean tight binding
Conditions in all cases: protein: recombinant; tags: N-terminal GST; dsDNA, one strand shown
ERG = molecular target: T1, ERG (Homo sapiens, UniProt P11308 1-479)
T1 sequence: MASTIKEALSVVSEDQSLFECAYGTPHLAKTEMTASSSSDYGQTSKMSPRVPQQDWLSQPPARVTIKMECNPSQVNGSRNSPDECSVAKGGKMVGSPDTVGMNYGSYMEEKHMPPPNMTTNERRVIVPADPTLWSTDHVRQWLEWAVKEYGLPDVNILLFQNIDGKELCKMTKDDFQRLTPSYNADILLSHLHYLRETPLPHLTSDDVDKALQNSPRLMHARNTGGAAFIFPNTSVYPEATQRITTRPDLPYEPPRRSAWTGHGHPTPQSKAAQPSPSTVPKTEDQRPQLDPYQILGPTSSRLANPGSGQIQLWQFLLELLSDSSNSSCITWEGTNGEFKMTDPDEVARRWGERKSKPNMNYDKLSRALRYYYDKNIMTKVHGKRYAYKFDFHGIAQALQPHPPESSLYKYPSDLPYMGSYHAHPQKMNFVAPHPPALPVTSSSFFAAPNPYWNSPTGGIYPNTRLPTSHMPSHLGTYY
Summary of the method: (§1)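 Beads coated with glutathione captured GST-fused human transcription factors that had been expressed in yeast, and the factors were then given DNA barcodes and pooled with a tag-only sample. The pools were incubated with 200 nmole of a random double-stranded 16-mer DNA library in Tris/NaCl/DTT/glycerol buffer for 30 min at room temperature, washed, crosslinked with 0.1% formaldehyde and proximity-ligated with BsaI/T4 ligase at 37 °C for 1 h. PCR amplification and Illumina NextSeq500 sequencing came last. Binding signal is each hexamer's read frequency for a factor divided by its frequency for the tag-only sample.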

ELF1 = ELF1 (Homo sapiens, UniProt P32519 1-619)
Summary of the method: as §1

EHF = molecular target: T2, EHF (Homo sapiens, UniProt Q9NZC4 1-300)
T2 sequence: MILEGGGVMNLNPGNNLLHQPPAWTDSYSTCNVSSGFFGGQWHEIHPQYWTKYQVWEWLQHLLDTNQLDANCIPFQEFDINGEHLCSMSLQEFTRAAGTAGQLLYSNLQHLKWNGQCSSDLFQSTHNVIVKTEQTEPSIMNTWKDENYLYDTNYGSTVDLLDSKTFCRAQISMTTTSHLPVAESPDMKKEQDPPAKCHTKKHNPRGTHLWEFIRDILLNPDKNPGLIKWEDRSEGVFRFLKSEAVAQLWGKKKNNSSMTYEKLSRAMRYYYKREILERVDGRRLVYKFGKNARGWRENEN
Summary of the method: as §1

SPIB = SPIB (Homo sapiens, UniProt Q01892 1-262)
Summary of the method: as §1

ETV5 = ETV5 (Homo sapiens, UniProt P41161 1-510)
Summary of the method: as §1

ELF3 = molecular target: T3, ELF3 (Homo sapiens, UniProt P78545 1-371)
T3 sequence: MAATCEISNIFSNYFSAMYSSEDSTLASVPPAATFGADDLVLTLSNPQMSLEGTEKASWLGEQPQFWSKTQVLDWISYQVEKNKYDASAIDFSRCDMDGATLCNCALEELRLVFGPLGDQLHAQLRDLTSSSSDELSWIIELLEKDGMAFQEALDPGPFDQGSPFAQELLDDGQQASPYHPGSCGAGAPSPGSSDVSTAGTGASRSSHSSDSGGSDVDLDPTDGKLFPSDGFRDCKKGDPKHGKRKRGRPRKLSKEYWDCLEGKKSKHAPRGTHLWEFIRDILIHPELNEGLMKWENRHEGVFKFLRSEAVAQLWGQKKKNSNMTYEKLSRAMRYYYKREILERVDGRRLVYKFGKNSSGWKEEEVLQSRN
Summary of the method: as §1

ETV1 = ETV1 (Homo sapiens, UniProt P50549 1-477)
Summary of the method: as §1

GABPA = molecular target: T4, GABPA (Homo sapiens, UniProt Q06546 1-454)
T4 sequence: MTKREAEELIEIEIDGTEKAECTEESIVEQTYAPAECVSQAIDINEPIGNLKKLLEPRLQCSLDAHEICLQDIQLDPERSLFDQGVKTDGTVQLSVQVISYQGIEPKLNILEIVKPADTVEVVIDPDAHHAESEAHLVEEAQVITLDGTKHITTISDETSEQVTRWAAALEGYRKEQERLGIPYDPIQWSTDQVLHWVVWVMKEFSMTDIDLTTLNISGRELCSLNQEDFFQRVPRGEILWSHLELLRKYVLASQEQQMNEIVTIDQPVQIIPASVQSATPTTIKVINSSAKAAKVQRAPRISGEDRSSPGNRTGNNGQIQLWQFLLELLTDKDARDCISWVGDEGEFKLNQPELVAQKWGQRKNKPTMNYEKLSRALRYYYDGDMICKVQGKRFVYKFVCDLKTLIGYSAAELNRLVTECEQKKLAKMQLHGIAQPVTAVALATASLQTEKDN
Summary of the method: as §1

SPIC = molecular target: T5, SPIC (Homo sapiens, UniProt Q8N5J4 1-248)
T5 sequence: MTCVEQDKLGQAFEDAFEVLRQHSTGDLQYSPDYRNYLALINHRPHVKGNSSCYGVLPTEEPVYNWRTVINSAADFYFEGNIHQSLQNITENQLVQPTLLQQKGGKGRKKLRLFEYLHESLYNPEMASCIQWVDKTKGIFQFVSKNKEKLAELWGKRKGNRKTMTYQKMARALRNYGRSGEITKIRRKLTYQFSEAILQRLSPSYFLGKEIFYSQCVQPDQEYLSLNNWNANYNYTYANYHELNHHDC
Summary of the method: as §1

ELF4 = ELF4 (Homo sapiens, UniProt Q99607 1-663)
Summary of the method: as §1

ETV3L = molecular target: T6, ETV3L (Homo sapiens, UniProt Q6ZN32 1-361)
T6 sequence: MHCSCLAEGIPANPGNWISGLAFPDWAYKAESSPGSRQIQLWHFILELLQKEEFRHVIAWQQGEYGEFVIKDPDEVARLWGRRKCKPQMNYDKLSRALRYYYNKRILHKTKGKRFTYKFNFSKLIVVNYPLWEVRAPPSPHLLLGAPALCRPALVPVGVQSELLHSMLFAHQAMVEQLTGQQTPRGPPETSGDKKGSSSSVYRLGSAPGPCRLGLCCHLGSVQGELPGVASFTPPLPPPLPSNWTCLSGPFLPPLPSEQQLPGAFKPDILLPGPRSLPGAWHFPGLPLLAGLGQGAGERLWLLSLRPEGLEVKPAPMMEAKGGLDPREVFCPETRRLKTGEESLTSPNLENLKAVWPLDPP
Summary of the method: as §1

ETS2 = molecular target: T7, ETS2 (Homo sapiens, UniProt P15036 1-469)
T7 sequence: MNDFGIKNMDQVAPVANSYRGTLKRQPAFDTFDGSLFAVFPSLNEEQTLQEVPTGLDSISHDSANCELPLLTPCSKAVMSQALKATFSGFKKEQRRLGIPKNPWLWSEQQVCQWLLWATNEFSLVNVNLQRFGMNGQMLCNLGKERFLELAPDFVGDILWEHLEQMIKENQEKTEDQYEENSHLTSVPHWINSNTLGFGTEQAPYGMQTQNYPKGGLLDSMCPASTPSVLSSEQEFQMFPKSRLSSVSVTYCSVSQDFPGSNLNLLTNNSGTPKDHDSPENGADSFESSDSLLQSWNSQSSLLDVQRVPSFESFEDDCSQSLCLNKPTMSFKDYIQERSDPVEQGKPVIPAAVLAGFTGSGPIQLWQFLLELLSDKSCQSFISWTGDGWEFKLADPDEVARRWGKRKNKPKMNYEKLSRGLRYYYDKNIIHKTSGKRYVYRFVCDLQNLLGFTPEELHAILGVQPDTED
Summary of the method: as §1

ETV7 = molecular target: T8, ETV7 (Homo sapiens, UniProt Q9Y603 1-341)
T8 sequence: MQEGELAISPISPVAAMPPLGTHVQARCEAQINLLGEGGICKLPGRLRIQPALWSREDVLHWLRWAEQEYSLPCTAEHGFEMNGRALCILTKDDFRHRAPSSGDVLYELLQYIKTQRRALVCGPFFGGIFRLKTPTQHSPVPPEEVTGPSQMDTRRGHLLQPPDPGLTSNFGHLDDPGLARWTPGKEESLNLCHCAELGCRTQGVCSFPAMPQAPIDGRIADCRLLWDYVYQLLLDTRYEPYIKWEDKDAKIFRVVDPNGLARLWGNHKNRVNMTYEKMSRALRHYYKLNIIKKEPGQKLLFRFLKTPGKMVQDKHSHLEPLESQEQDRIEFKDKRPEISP
Summary of the method: as §1

ETV3 = molecular target: T9, ETV3 (Homo sapiens, UniProt P41162-2 1-143)
T9 sequence: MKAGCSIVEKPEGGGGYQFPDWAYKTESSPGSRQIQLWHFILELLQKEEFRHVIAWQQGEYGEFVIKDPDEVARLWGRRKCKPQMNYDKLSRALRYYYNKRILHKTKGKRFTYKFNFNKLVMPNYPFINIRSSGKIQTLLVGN
Summary of the method: as §1

SPIB, sequence (Q01892 whole entry): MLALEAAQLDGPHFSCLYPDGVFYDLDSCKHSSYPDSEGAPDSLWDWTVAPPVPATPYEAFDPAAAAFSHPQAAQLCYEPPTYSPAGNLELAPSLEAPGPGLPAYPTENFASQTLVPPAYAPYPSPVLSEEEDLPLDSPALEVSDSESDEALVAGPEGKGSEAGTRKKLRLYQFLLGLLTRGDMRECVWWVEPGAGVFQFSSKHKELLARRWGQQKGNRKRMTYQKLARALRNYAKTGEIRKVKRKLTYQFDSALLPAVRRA
ETV5, sequence (P41161 whole entry): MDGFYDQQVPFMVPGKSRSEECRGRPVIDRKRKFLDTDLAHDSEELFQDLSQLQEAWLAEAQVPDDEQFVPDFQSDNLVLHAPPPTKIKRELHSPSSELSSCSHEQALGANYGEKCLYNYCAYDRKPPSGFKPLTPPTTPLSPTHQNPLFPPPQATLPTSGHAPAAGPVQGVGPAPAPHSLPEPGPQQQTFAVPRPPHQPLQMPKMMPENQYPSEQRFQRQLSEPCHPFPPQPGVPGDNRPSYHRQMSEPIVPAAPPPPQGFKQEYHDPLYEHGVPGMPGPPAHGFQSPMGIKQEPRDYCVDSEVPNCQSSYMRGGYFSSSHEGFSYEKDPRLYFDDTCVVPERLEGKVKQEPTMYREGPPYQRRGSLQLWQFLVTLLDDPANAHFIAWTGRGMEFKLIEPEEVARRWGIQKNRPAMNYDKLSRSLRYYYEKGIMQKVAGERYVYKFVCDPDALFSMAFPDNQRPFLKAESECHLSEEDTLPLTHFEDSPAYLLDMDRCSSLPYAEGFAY
ELF1, sequence (P32519 whole entry): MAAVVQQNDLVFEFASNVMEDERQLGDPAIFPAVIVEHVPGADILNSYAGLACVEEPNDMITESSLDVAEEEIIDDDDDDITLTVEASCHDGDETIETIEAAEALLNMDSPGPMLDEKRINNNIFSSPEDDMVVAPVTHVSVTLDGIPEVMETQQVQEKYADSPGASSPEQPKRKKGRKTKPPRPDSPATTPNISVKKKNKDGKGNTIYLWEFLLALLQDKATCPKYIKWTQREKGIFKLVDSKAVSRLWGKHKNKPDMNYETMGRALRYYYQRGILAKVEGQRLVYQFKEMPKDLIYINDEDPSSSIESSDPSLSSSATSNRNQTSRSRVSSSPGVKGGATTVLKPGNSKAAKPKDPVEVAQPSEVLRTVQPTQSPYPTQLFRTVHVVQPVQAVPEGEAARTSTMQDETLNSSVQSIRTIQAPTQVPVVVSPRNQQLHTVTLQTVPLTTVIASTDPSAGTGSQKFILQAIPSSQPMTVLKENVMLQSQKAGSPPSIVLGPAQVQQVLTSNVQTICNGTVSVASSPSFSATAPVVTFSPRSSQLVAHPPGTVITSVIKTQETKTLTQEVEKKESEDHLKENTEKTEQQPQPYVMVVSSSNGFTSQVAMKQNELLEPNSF
ETV1, sequence (P50549 whole entry): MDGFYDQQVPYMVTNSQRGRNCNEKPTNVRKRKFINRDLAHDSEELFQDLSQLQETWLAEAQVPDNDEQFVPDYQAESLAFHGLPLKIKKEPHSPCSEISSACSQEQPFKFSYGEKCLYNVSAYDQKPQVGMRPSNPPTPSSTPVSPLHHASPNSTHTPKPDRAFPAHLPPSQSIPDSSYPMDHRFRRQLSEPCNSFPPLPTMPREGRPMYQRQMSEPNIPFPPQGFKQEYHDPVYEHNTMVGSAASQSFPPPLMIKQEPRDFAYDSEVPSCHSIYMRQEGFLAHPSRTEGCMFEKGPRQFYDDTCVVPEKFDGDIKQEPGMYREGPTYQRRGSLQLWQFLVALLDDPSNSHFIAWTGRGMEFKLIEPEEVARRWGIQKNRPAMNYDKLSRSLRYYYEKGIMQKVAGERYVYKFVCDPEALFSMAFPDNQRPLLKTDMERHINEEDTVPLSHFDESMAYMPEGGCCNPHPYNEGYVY
ELF4, sequence (Q99607 whole entry): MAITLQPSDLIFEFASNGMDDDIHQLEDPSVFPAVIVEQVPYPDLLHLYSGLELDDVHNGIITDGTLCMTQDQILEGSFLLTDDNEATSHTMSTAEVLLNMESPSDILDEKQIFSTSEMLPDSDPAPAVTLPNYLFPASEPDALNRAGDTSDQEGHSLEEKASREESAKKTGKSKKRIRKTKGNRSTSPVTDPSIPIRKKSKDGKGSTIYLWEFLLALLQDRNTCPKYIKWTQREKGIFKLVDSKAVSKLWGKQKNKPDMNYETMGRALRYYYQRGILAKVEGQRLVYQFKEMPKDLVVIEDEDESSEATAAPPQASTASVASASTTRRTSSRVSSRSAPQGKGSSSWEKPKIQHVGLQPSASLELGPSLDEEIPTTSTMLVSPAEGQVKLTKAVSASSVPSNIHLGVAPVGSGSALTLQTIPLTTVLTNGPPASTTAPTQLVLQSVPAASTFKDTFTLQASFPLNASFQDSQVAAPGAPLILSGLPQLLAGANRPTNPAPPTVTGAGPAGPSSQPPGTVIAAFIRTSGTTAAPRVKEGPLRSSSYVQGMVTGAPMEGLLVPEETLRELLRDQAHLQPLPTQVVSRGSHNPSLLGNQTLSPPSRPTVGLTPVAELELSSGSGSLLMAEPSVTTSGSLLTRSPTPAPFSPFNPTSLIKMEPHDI

**Q.** What does the source list for TGGAAC?
**A.** binding signal (ERG): 1.02 fold enrichment (6-mer frequency, TF over GST control); binding signal (ELF1): 1 fold enrichment (6-mer frequency, TF over GST control); binding signal (EHF): 1.04 fold enrichment (6-mer frequency, TF over GST control); binding signal (SPIB): 1.04 fold enrichment (6-mer frequency, TF over GST control); binding signal (ETV5): 1.05 fold enrichment (6-mer frequency, TF over GST control); binding signal (ELF3): 1.05 fold enrichment (6-mer frequency, TF over GST control); binding signal (ETV1): 1.04 fold enrichment (6-mer frequency, TF over GST control)

**Q.** Which binding signal (GABPA) does the source give for CGGCTG here?
**A.** 1.03 fold enrichment (6-mer frequency, TF over GST control)

**Q.** What about the binding signal (ERG) of the same sequence?
**A.** 1.04 fold enrichment (6-mer frequency, TF over GST control)

**Q.** And the binding signal (EHF)?
**A.** 1.05 fold enrichment (6-mer frequency, TF over GST control)

**Q.** And the binding signal (SPIB)?
**A.** 1.03 fold enrichment (6-mer frequency, TF over GST control)

**Q.** And the binding signal (ETV5)?
**A.** 1.01 fold enrichment (6-mer frequency, TF over GST control)

**Q.** And the binding signal (SPIC)?
**A.** 1.12 fold enrichment (6-mer frequency, TF over GST control)

**Q.** What about the binding signal (ELF4) of the same sequence?
**A.** 1.12 fold enrichment (6-mer frequency, TF over GST control)

**Q.** And the binding signal (ETV3L)?
**A.** 1.02 fold enrichment (6-mer frequency, TF over GST control)

**Q.** What about the binding signal (ETS2) of the same sequence?
**A.** 1.07 fold enrichment (6-mer frequency, TF over GST control)

**Q.** What about the binding signal (ETV7) of the same sequence?
**A.** 1.1 fold enrichment (6-mer frequency, TF over GST control)

**Q.** And the binding signal (ETV3)?
**A.** 1.01 fold enrichment (6-mer frequency, TF over GST control)
